Test results from PubChem BioAssay (NCI).
This is part of a sample that, as a whole, favours compounds with a hit. Of some 83,000 tested, about 20% had one in any assay.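 Activity criterion: percent growth below 10, measured after cells in 96-well plates were exposed to a single compound concentration for 48 hours.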 A number with no mark means an inactive call. The source made the active and inactive calls.

Legend:
Test in all cases: NCI-60 one-dose screen, 48 h (100 = growth as untreated, 0 = no growth, -100 = all killed)
Settings in all cases: 10 µM unless noted
[1] = tested on: HCT-15 colon
[2] = tested on: HT29 colon
[3] = tested on: SNB-75 CNS
[4] = tested on: SNB-19 CNS
[5] = tested on: U251 CNS
[6] = tested on: PC-3 prostate
[7] = tested on: SK-MEL-5 melanoma
[8] = tested on: UACC-62 melanoma
[9] = tested on: LOX IMVI melanoma
[10] = tested on: SK-MEL-28 melanoma
[11] = tested on: SK-MEL-2 melanoma
[12] = tested on: EKVX NSCLC
[13] = tested on: SN12C renal
[14] = tested on: UO-31 renal
[15] = tested on: TK-10 renal
[16] = tested on: ACHN renal
[17] = tested on: CAKI-1 renal
[18] = tested on: A498 renal
[19] = tested on: CCRF-CEM leukemia
[20] = tested on: MOLT-4 leukemia

| Compound | growth [1] | growth [2] | growth [3] | growth [4] | growth [5] | growth [6] | growth [7] | growth [8] | growth [9] | growth [10] | growth [11] | growth [12] | growth [13] | growth [14] | growth [15] | growth [16] | growth [17] | growth [18] | growth [19] | growth [20] |
| --- | --- | --- | --- | --- | --- | --- | --- | --- | --- | --- | --- | --- | --- | --- | --- | --- | --- | --- | --- | --- |
| COc1cc2c3c(c4c5ccccc5[nH]c4c2c(OC)c1OC)C(=O)N(CCN1CCOCC1)C3=O | 50% | 34.2% | 86.4% | 51.9% | 51.8% | 48.4% | 54.7% | 43.3% | 45% | 99.2% | 73.9% | 91.2% | 47.8% | 52.4% | 76.2% | 35.2% | 40.9% | 54.1% | 23.1% | 6.55% (active) |
| COc1cc(OC)cc(C(=O)C[n+]2cccc3cc[nH]c32)c1 | 108% | 97.1% | 86.9% | 93.1% | 102% | 96.5% | 97.3% | 89.8% | 93.8% | 100% | 103% | 98% | 87.3% | 71.2% | 118% | 101% | 89% | 92.1% | 99.2% | 105% |
| COc1ccc(-c2nc([C@@H](C)Sc3nc(N)cc(N)n3)c(C)s2)cc1OCCN1CCOCC1 | 103% | 97.4% | 91.9% | 91.3% | 91.8% | 79.8% | 82.2% | 84.3% | 95.8% | 113% | 104% | 105% | 99.8% | 73.7% | 104% | 92.3% | 90.6% | 35.6% | 83.7% | 85.1% |
| C[C@H]1[C@H](C)CC[C@]2(C(=O)Nc3ccc4ncccc4c3)CC[C@]3(C)C(=CC[C@@H]4[C@@]5(C)CCCNC(C)(C)[C@@H]5CC[C@]43C)[C@H]12 | -83.7% (active) | -88.5% (active) | 78.2% | -59.6% (active) | -86.3% (active) | -4.73% (active) | -18.8% (active) | -74.5% (active) | -89.7% (active) | -67.3% (active) | 90.5% | 76.6% | -86.1% (active) | -76.5% (active) | 102% | -75.1% (active) | 26.7% | 98.3% | -25.5% (active) | -47.9% (active) |
| CSc1nc2sc3cccc(Cl)c3n2c(=N)c1C#N | 111% | 113% | 103% | 109% | 95.6% | 90.8% | 95.4% | 90% | 93.7% | 115% | 105% | 90.1% | 101% | 68.5% | 123% | 95% | 86.8% | 56.2% | 86% | 90% |
| COc1ccc(/C=C/C(=O)Nc2cc(/C=C\c3cc(OC)c(OC)c(OC)c3)cc(OC)c2OC)cc1OC | 25.9% | 14.6% | 34.7% | 46.2% | 41.3% | 20.7% | -59.3% (active) | 16.3% | 27.7% | 40.1% | 19.9% | 31.4% | 33% | 19.4% | 73.9% | 39.1% | 12% | -1.95% (active) | 3.79% (active) | -13.9% (active) |
| NS(=O)(=O)c1ccc(CCn2c(SCC(=O)c3ccc(Cl)cc3)nc3ccccc3c2=O)cc1 | 98.2% | 102% | 90.2% | 102% | 109% | 98.2% | 104% | 98.9% | 96.8% | 113% | 107% | 98.9% | 101% | 84.5% | 97.2% | 99.9% | 89.7% | 99.2% | 97.8% | 97.6% |
| COc1ccc(Cc2cnc(NC(=O)c3ccc4c(c3)OCCO4)s2)cc1 | 7.26% (active) | 2.59% (active) | 17.9% | 37.7% | 12.3% | 23.4% | -39.3% (active) | 48.1% | 29.3% | 68.6% | 39.3% | 37.7% | 30.7% | 54.8% | 41% | 27.9% | 27.8% | -6.31% (active) | 13.5% | 11.6% |
| COc1ccc2c(c1)oc1c(C)c3c(c(C)c12)C(=O)N(N)C3=O | 41.9% | 6.15% (active) | -55.9% (active) | 46.2% | 13.6% | 54.1% | 4.46% (active) | 43.6% | 43.4% | 51% | 93% | 49.1% | 38.7% | -45.8% (active) | -4.02% (active) | -23.7% (active) | 34.2% | -7.39% (active) | 55.8% | 17.4% |
| CNC(=O)c1cc(Cn2nc(C)c(NC(=O)Nc3ccc(Cl)c(C(F)(F)F)c3)c2C)ccn1 | 98% | 92.4% | 68% | 103% | 86.7% | 79.4% | 91.8% | 93.7% | 98% | 107% | 82.3% | 102% | 98.6% | 90.5% | 103% | 97.9% | 93.6% |  | 92.1% | 90.8% |
| O=C(c1nc2ccccc2[nH]1)C1C(c2ccc(Cl)cc2)C2CC3CCCC[C@H]3N2[C@@]12C(=O)Nc1cc(Cl)ccc12 (stereo partly drawn) | 30.2% | 26% | 34.4% | 59% | 49.3% | 31.9% | 50.1% | 59.3% | 35% | 72% | 66.7% | 34.5% | 48% | 20.1% | 46.4% | 40.5% | 20.6% |  | 30.2% | 7.41% (active) |
| O=C(CCN1CCCC1)Nc1ccc2c(Nc3ccc(F)cc3)c3ccccc3nc2c1 | -31.9% (active) | 4.15% (active) | 16.3% | 13.8% | -42.1% (active) | 8.99% (active) | 33.9% | 21.5% | -61.2% (active) | -40.8% (active) | 49% | 47.5% | 9.14% (active) | -89.1% (active) | -20.1% (active) | -13.3% (active) | -75.9% (active) |  | -17.8% (active) | -9.71% (active) |
| NC(=NCCCOc1ccc(F)cc1)Nc1ccc(Cl)cc1 | 69.4% | 13.8% | 80.9% | 55.2% | 76.7% | 50.2% | 4.33% (active) | 56.8% | 83.9% | 88.3% | 84.6% | 52.8% | 65.1% | 49.1% | 64% | 18.3% | 39% |  | 49.7% | 23.5% |
| CC(C)(C)c1ccc(NS(=O)(=O)c2ccc3nc(NC(=O)c4cnccn4)[nH]c3c2)cc1 | 28.6% | 11% | -30.3% (active) | 40% | 35.3% | 28.3% | 13.4% | 40.4% | 40.4% | 45.8% | 45.3% | 58.6% | 44.3% | 36.1% | 57.4% | 39.6% | 21.7% |  | 7.84% (active) | 27.7% |
| O=C(C1CCC1)N1N=C(c2ccc(-n3ccc(C(F)(F)F)n3)cc2)CC1c1ccc[nH]1 (stereo not drawn) | 85.6% | 89.8% | 101% | 95.9% | 82.2% | 76.5% | 100% | 90.5% | 92.8% | 104% | 101% | 90.4% | 98.3% | 94.4% | 89.1% | 102% | 91.5% |  | 89.9% | 74.8% |
| COc1ccccc1/C=C1\Oc2cc(OCCN3CCCC3)ccc2C1=O | 39.4% | 14% | 90.5% | 88.9% | 76.1% | 83% | 87.2% | 97.3% | 68.1% | 91.8% | 106% | 85.9% | 88.8% | 66.3% | 97.9% | 94.2% | 94.3% |  | 54.7% | 68.7% |
